Inconclusive results are not listed. Entries that show only a call come without a potency. The source made the active and inactive calls. The call rests on the fitted dose curve; in most records, active means well fitted curve in the direction sought with a large enough effect; inconclusive means small, poorly fitted or top-dose-only effect, or another doubt; inactive means no such curve, though single readings can be large; an effect the other way counts as inactive or inconclusive.
Assays:
[1] = qHTS for Inhibitors of Plasmodium falciparum (DD2) proliferation (AID 504314);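 further: parasite DNA measured by SYBR Green fluorescence after red cell lysis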
Procedure, shortened: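 Parasite proliferation measured as SYBR Green signal from Plasmodium DNA, mature erythrocytes lacking DNA. 72 h incubation, 37C; activity scaled between vehicle and 0.29 uM artemisinin, with correction from vehicle-only plates.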

[2] = qHTS for Inhibitors of Plasmodium falciparum (GB4) proliferation (AID 504315); further: nearly all actives have a fitted effect of over 50% in size
Procedure, shortened: (§1)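 Parasite growth measured as SYBR Green DNA fluorescence (ex 485, em 535 nm) after overnight lysis following 72 h culture at 37 °C, 0.3% parasitemia, 2.5% hematocrit. Values normalized against DMSO and 0.29 uM artemisinin controls, with plate-stack correction.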

[3] = qHTS for Inhibitors of Plasmodium falciparum (7G8) proliferation (AID 504316); further: nearly all actives have a fitted effect of over 65% in size; further: potency means the concentration at half of the fitted maximal effect
Procedure, shortened: as §1

[4] = qHTS for Inhibitors of Plasmodium falciparum (CP250) proliferation (AID 504320)
Procedure, shortened: as §1

[5] = qHTS for Inhibitors of Plasmodium falciparum (HB3) proliferation (AID 504318); further: nearly all actives have a fitted effect of over 60% in size; further: potency means the concentration at half of the fitted maximal effect
Procedure, shortened: as §1

| SMILES | Potency [1] | Potency [2] | Potency [3] | Potency [4] | Potency [5] |
| --- | --- | --- | --- | --- | --- |
| C[C@@H]1C[C@](C)(C(=O)c2ccc3c(c2)OCO3)C=C1c1ccc2c(c1)OCO2 | inactive | inactive | inactive | inactive |  |
| C=C(C)C1CC23C(=O)[C@]4(C(=O)c5ccccc5)C[C@@]5(C)CCC(CC2C1(C)C)(C4=O)[C@@]35OC (stereo not given in full) | inactive |  |  | inactive |  |
| O=C1[C@@H]2[C@H]3[C@H](O)[C@H](O)CC(=NOC[C@@H](O)COCc4ccco4)[C@@H]3CC[C@H]2C(=O)N1Cc1ccccc1 |  | inactive |  | inactive |  |
| O=C1CCCC2=C1[C@H]1O[C@](c3ccsc3)(Cc3c1ccc1ccccc31)O2 |  | inactive |  | inactive | inactive |
| CC(=O)OC[C@H]1O[C@H](CC=NOC[C@@H](O)COCc2ccco2)C=C[C@H]1OC(C)=O |  | inactive | inactive | inactive | inactive |
| CC1(C)OCC([C@H](O)C2=CCCCC2=O)CO1 |  | inactive |  | inactive |  |
| C=CCCCN1C(=O)NC(c2ccccc2)C(C(=O)OC)=C1C (stereo not given) | inactive |  | inactive | inactive | inactive |
| COc1ccc2c(c1)O[C@@H](c1cccc(C(F)(F)F)c1)[C@H](OC(=O)NC1CCCC1)C2=O | inactive |  |  | inactive |  |
| COc1cccc([C@H]2NC(=O)C[C@@H]3C[C@@H](C)[C@@H](c4cccc(OC)c4)N3C(=O)C=CC[C@@H]2C)c1 |  |  |  | inactive |  |
| COc1cccc([C@H]2Oc3ccc(OC)cc3C(=NO[C@H](C)c3cn([C@H](CO)Cc4ccccc4)nn3)[C@H]2O)c1 |  | inactive |  | inactive | inactive |
| COC(=O)C1=C(C)N(Cc2ccccc2)C(=O)NC1CCc1ccccc1 (stereo not given) |  |  |  | inactive | inactive |
| C=C(CO[C@@H]1C=C[C@@H](c2ccccc2)O[C@@H]1CO)c1ccccc1 |  | inactive | inactive | inactive | inactive |
| COC(=O)CCC(=O)N1C2=NC3=C(C(=O)N(Cc4ccc5c(c4)OCO5)C3=O)C3N(C)c4ccccc4[C@]23C[C@H]1CO (stereo not given in full) |  |  |  | inactive |  |
| CCN1C(=NCc2cc(OC)c(OC)c(OC)c2)NC(c2cccc(F)c2)C(C(=O)OC)=C1C (stereo not given) |  |  | 849 nM (active) | inactive |  |
| C=CCOC(=O)N[C@H](c1ccc(-c2ccccc2)cc1)[C@H](C)C=CCC(=O)OC |  | inactive |  | inactive |  |
| COc1ccc(O[C@H]2C=C[C@@H](c3ccccc3)O[C@H]2CON=C(C)CCN2CCCc3nc(C)c(C)cc32)cc1 |  |  | 1510 nM (active) |  | 3290 nM (active) |

Reference: PubChem BioAssay (NCATS)
